Where “and” joins values, the source holds several entries; their conditions need not be identical. Equal values may be shown once. For part of these data: Potency and affinity values are given separately. Calls of active or inactive are those of the source. Rule as the data show it, unless noted: active = parasite load remaining mostly below about 12% (no sharp cut-off); inactive = mostly above about 10%. Bridge positions count the residues as written; N and C are the ends. Square brackets hold non-standard residues; d marks the D form. Peptide text beside a SMILES is read from it. * marks the point of attachment. ξ: configuration not given here. ξDab(CH2SO3H) = NC(CCNCS(=O)(=O)O)C(=O)O; Heptanoyl(6-Me) = CC(C)CCCCC(=O)*; Dab = NCC[CH](N)C(=O)O
Experiments:
[1] = polyglutamine-triggered caspase-3 activation inhibitors, cell-based (AID 1583); details: polyglutamine-induced caspase-3 activation, cell assay; stronger effect = higher value;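 tested at 10 µM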
[2] = suppressors of polyQ aggregation in yeast, 75Q-TubU reporter (AID 1593); details: Yeast 75Q polyglutamine aggregation reporter
[3] = rescue of polyQ-huntingtin neuronal dysfunction in worms, whole organism, C. elegans mechanosensory neurons, N-terminal huntingtin (AID 1599); details: touch response, stronger effect = higher value
[4] = inhibitors of mitochondrial cytochrome c release, biochemical, purified mitochondria (AID 1603); details: stronger effect = lower value;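 also: mouse liver mitochondria challenged with calcium chloride; signal normalized to the plate average as 100%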
[5] = inhibitors of polyQ protein aggregation (AID 1604); details: polyglutamine-induced protein aggregation inhibition assay; stronger effect = higher value; tested at 2.5 µM
[6] = enhancers of glutamate uptake in motor neurons, MN-1 cell line (AID 1612); details: MN-1 motor neuron cells, stronger effect = higher value;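 also: tested at 1 µM final; 0% = mean of DMSO vehicle wells on each plate; positive means more glutamate uptake than control and negative means less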
[7] = reducers of polyQ inclusions in PC12 cells, cell-based, NGF-treated PC12, GFPQ80 (AID 1614); details: PC12 NGF-treated GFP-polyQ80 inclusion reduction;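 also: lower means fewer inclusions and 0 means no inclusions at all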
[8] = suppressors of polyglutamine aggregation in yeast, 75Q-TubH (AID 1616); details: S. cerevisiae 75Q-TubH polyglutamine aggregation suppression; stronger effect = higher value
[9] = liver-stage malaria parasite growth inhibition, primary screen, cell-based, HepG2, luciferase luminescence, HepG2 viability (AID 624349);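 also: 100% = mean of DMSO negative control wells on the same plate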; details: P. berghei liver stage in HepG2, luciferase luminescence, concentration not given here; parasite load remaining: stronger effect = lower value; viability: measured here: HepG2 viability without parasites
[10] = differential killing of epithelial or mesenchymal cells, primary screen, imaging, PC-3E GFP, TEM4-18 mCherry, co-culture (AID 1345086;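 active = compounds killing one labelled cell type while sparing the other, by normalised counts and ratio limits, not self-fluorescent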;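 as to all read-outs here: cells exposed to compound for 72 h before imaging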;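 as to red/green cell ratio (normalised): normalised mesenchymal count divided by normalised epithelial count so high means epithelial killing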); details: imaging cell counts, at 1 µM; for red/green cell ratio (normalised): actives lie on both sides, counts scaled to control wells, 1 = unselective
[11] = sensitizers of A549 cells to miR-34 induction, primary screen, imaging, A549 dox-inducible miR-34, nuclei and caspase counts (AID 1347080;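 active = compounds whose cell count with miR-34 switched on is under 0.7 times the count with it off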); details: A549 miR-34 inducible, Hoechst nuclei count, 48 h
[12] = measured here: epithelial PC-3E GFP cell survival
[13] = measured here: mesenchymal TEM4-18 mCherry cell survival
[14] = stronger effect = lower value, cell number ratio, induced over uninduced
[15] = measured here: relative caspase fold change +Dox/-Dox
[16] = measured here: total cells with miR-34 induction, stronger effect = lower value
[17] = measured here: total cells without miR-34 induction

| Compound | inhibition [1] | score [2] | rescue above control [3] | cytochrome c release ratio [4] | inhibition of aggregation [5] | glutamate uptake change [6] | inclusion score [7] | aggregation suppression score [8] | parasite load remaining [9] | viability [9] | red/green cell ratio (normalised) [10] | normalised cell number [10, 12] | normalised cell number [10, 13] | fold change [11, 14] | fold change [11, 15] | cell count [11, 16] | cell count [11, 17] |
| --- | --- | --- | --- | --- | --- | --- | --- | --- | --- | --- | --- | --- | --- | --- | --- | --- | --- |
| CC(=O)[C@@]1(O)CCC2C3C[C@H](C)C4=CC(=O)C=CC4(C)[C@@]3(F)[C@@H](O)C[C@@]21C (stereo partly specified) | 8.98% | 1.5 | 24.4 | 0.92 | -25.4% | 25.3% | 3 | 1.45 | 116% (inactive) and 26.7% (inactive) | 75.2% and 95.6% | 1.21 (inactive) | 1.18 | 1.43 | 0.851 (inactive) | 3.38 | 7310 | 8590 |
| NC(=O)c1cc[n+](CC2=C(C(=O)O)N3C(=O)C(NC(=O)C(c4ccccc4)S(=O)(=O)[O-])C3SC2)cc1 (stereo unspecified) | -4.99% | 0.99 | -3.36 | 0.92 | 24.1% | -27.4% | 2 | 1.42 | 51% (inactive) | 86.8% | 0.99 (inactive) | 1.08 | 1.07 | 0.877 (inactive) | 3.65 | 11600 | 13200 |
| C=C1CC[C@H](O)C/C1=C/C=C1\CCC[C@]2(C)C([C@H](C)/C=C/[C@H](C)C(C)C)CC[C@@H]12 (stereo partly specified) | 1.02% | 0.91 | 1.1 | 1.43 | 63.2% | 0.71% | 3 | 0.441 | 81.3% (inactive) and 44.7% (inactive) | 73.5% and 101% | 1.11 (inactive) | 1.28 | 1.42 | 0.922 (inactive) | 2.88 | 11200 | 12200 |
| O=c1[nH]c(=O)n(C2C[C@@H](O)[C@@H](CO)O2)cc1F (stereo partly specified) | -9.47% | 1.23 | -12.2 | 0.97 | 28.2% | 1.59% | 2 | 1.24 | 79.5% (inactive) and 36% (inactive) | 108% | 0.79 (inactive) | 0.79 | 0.62 | 1.13 (inactive) | 1.5 | 4220 | 3730 |
| NCC[C@@H](O)C(=O)N[C@@H]1C[C@H](N)[C@@H](O[C@H]2O[C@H](CN)[C@@H](O)[C@H](O)[C@H]2O)[C@H](O)[C@H]1O[C@H]1O[C@H](CO)[C@@H](O)[C@H](N)C1O (stereo partly specified) | -41.9% | 1.11 | -4.05 | 0.95 | 36.6% | 9.38% | 2 | 1.24 | 115% (inactive) and 70.5% (inactive) | 74.2% and 95.8% | 1 (inactive) | 1.2 | 1.2 | 0.885 (inactive) | 0.583 | 10600 | 11900 |
| COC(=O)C1[C@H]2C[C@H]3c4[nH]c5ccccc5c4CCN3C[C@@H]2CC[C@@H]1O (stereo partly specified) | -35.1% | 1.22 | 15.8 | 0.69 | 9.99% | -7.18% | 2 | 1.41 | 81.2% (inactive) and 40.6% (inactive) | 73.2% and 95.3% | 1.01 (inactive) | 1.03 | 1.04 | 0.924 (inactive) | 3.3 | 12100 | 13100 |
| CCOC(=O)OC(C)OC(=O)C1N2C(=O)C(NC(=O)[C@H](N)c3ccccc3)C2SC1(C)C (stereo partly specified) | 5.61% | 1.5 | -4.3 | 0.96 | 70.4% | -13.3% | 2 | 1.07 | 43.5% (inactive) | 104% | 1.19 (inactive) | 1.07 | 1.27 | 0.906 (inactive) | 2.54 | 11600 | 12800 |
| CO[C@H]1/C=C/O[C@@]2(C)Oc3c(C)c(O)c4c(O)c(c(C=NN5CCN(C)CC5)c(O)c4c3C2=O)NC(=O)/C(C)=C\C=C\C(C)[C@H](O)[C@@H](C)[C@@H](O)[C@@H](C)[C@@H](OC(C)=O)[C@@H]1C (stereo partly specified) | -10.8% | 1.2 | 1.38 | 0.69 | 83.1% | -15.2% | 2 | 0.812 | 73.9% (inactive) and 34.2% (inactive) | 73.4% and 91.2% | 1.06 (inactive) | 0.87 | 0.91 | 0.892 (inactive) | 3.2 | 11300 | 12700 |
| CCC(C)C1NC(=O)C(CCNCS(=O)(=O)O)NC(=O)C(NC(=O)C(CCNCS(=O)(=O)O)NC(=O)C(NC(=O)C(CCNCS(=O)(=O)O)NC(=O)CCCCC(C)C)C(C)O)CCNC(=O)C(C(C)O)NC(=O)C(CCNCS(=O)(=O)O)NC(=O)C(CCNCS(=O)(=O)O)NC(=O)C(C(C)CC)NC1=O (stereo unspecified) ({Heptanoyl(6-Me)}-[ξDab(CH2SO3H)]T[ξDab(CH2SO3H)][Dab][ξDab(CH2SO3H)]II[ξDab(CH2SO3H)][ξDab(CH2SO3H)]T; lactam 4-C; configuration not given here) | 16.7% | 0.3 | 0 | 1.4 | 59.3% | -9.16% |  | 0.253 | 124% (inactive) and 57.4% (inactive) | 68.9% and 92.3% | 1.41 (inactive) | 1.02 | 1.44 | 0.942 (inactive) | 0.679 | 11200 | 11900 |
| C=C[C@@]1(C)CC(=O)[C@@]2(O)[C@](C)(O1)[C@@H](OC(C)=O)[C@@H](O)C1C(C)(C)CC[C@H](O)[C@@]12C (stereo partly specified) | 4.06% | 1.39 | 0.33 | 0.91 | 15.4% | 15.8% | 1 | 1.2 | 150% (inactive) and 45.5% (inactive) | 93.3% and 96.7% | 1 (inactive) | 1.25 | 1.26 | 0.888 (inactive) | 3.59 | 11900 | 13400 |
| CCN1CCN(C(=O)NC(C(=O)N[C@@H]2C(=O)N3[C@@H]2SC(C)(C)[C@@H]3C(=O)O)c2ccccc2)C(=O)C1=O (stereo partly specified) | -12.4% | 1.33 | 11.4 | 1 | 57.7% | 3.02% | 2 | 1.27 | 83.4% (inactive) and 122% (inactive) | 73% and 103% | 1.25 (inactive) | 0.93 | 1.17 | 0.831 (inactive) | 1.11 | 10100 | 12200 |
